From PubChem BioAssay (NCI)
The panel holds about 79,000 compounds, 15% with a hit somewhere; the sample as a whole holds those more often. A number with no mark means an inactive call. Active and inactive are the calls of the source. No stated cut-off is given here; in the data, active means growth inhibition above about 70%; inactive means the rest.

Tests used:
[1] = NCI Yeast Anticancer Drug Screen. Data for the rad52 strain (AID 147);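 further: 0% = growth of vehicle-treated control cultures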; settings: S. cerevisiae rad52 mutant growth inhibition, hits give high values
In short: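 Vehicle-treated cultures served as the reference for growth inhibition of compound-exposed yeast bearing a DNA repair mutation.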

[2] = NCI Yeast Anticancer Drug Screen. Data for the wt1 strain (AID 149);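 further: 0% = growth of vehicle-treated wt1 cultures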; settings: S. cerevisiae wt1 strain (SPY 50644) growth inhibition, hits give high values
In short: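 Measured: growth of wt1 yeast under compound versus vehicle treatment, reported as inhibition.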

[3] = NCI Yeast Anticancer Drug Screen. Data for the rad50EPP+ strain (AID 151);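 further: 0% = growth of vehicle-treated control cultures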; settings: S. cerevisiae rad50 mutant strain, hits give high values
In short: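 In this screen, rad50EPP+ yeast were exposed to compounds. Growth inhibition was scored against vehicle-treated controls.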

[4] = NCI Yeast Anticancer Drug Screen. Data for the mgt1 strain (AID 153); settings: S. cerevisiae mgt1 mutant growth inhibition, hits give high values
In short: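 mgt1 strain exposed; growth vs vehicle control recorded as inhibition.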

[5] = NCI Yeast Anticancer Drug Screen. Data for the rad50 strain (AID 155);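 further: 0% = growth of vehicle-only cultures of the same strain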; settings: S. cerevisiae rad50 strain growth inhibition, hits give high values
In short: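 Growth of the mutant yeast was measured after compound exposure and referenced to vehicle-treated cultures.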

[6] = NCI Yeast Anticancer Drug Screen. Data for the mec2-1 strain (AID 157); settings: S. cerevisiae mec2-1 strain, hits give high values
In short: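 Vehicle-treated cultures served as reference for growth inhibition of compound-exposed mec2-1 yeast.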

[7] = NCI Yeast Anticancer Drug Screen. Data for the rad14 strain (AID 159);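 further: 0% = growth of vehicle-treated control cultures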; settings: S. cerevisiae rad14 strain growth inhibition, hits give high values
In short: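 Here, inhibition of yeast growth was measured after compound exposure, using a strain with a genetic defect in DNA damage repair and vehicle-treated cultures as the reference.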

[8] = NCI Yeast Anticancer Drug Screen. Data for the sgs1 mgt1 strain (AID 161);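 further: 0% = growth of cultures given vehicle only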; settings: S. cerevisiae sgs1 mgt1 strain, hits give high values
In short: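 Genetically altered yeast, compound exposure, growth inhibition relative to vehicle.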

[9] = NCI Yeast Anticancer Drug Screen. Data for the CLN2oe strain (AID 163);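 further: 0% = growth of vehicle-only control cultures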; settings: S. cerevisiae CLN2oe strain, hits give high values
In short: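 Inhibition relative to vehicle-treated yeast is reported. Cells: strain with genetic alteration in cell-cycle control, grown with compound.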

[10] = NCI Yeast Anticancer Drug Screen. Data for the cln2 rad14 strain (AID 165);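 further: 0% = growth equal to vehicle treated cultures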; settings: S. cerevisiae cln2 rad14 strain, hits give high values
In short: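 Each compound was tested on cln2 rad14 yeast. Inhibition of growth was calculated against vehicle-exposed controls.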

[11] = NCI Yeast Anticancer Drug Screen. Data for the bub3 strain (AID 167); settings: S. cerevisiae bub3 mutant strain, hits give high values
In short: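 Whole-cell yeast assay. The mutant strain was incubated with compounds, and growth inhibition was determined by comparison with vehicle-treated cells.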

[12] = NCI Yeast Anticancer Drug Screen. Data for the wt2 strain (AID 169);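 further: 0% = growth of vehicle-treated yeast cultures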; settings: S. cerevisiae wt2 strain growth inhibition, hits give high values
In short: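 Inhibition of yeast growth was determined after compound treatment, normalised to controls receiving only vehicle.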

[13] = NCI Yeast Anticancer Drug Screen. Data for the mlh1 strain (AID 171);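 further: 0% = growth of vehicle-treated control cultures of the same strain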; settings: S. cerevisiae mlh1 strain growth inhibition, hits give high values
In short: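 Vehicle-normalised growth inhibition of a repair- or checkpoint-altered yeast strain following compound treatment.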

[14] = NCI Yeast Anticancer Drug Screen. Data for the sgs1 strain (AID 173);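 further: 0% = growth of vehicle-only control cultures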; settings: S. cerevisiae sgs1 mutant, hits give high values
In short: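 Screen format: yeast with repair or checkpoint alterations, compound exposure, growth read relative to vehicle.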

[15] = NCI Yeast Anticancer Drug Screen. Data for the mlh1 rad18 strain (AID 175); settings: S. cerevisiae mlh1 rad18 strain growth inhibition, hits give high values
In short: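 Vehicle-treated cultures served as the reference for growth inhibition in a yeast strain carrying DNA damage repair alterations exposed to each compound.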

[16] = NCI Yeast Anticancer Drug Screen. Data for the rad18 strain (AID 177); settings: S. cerevisiae rad18 mutant growth inhibition, hits give high values
In short: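 Test articles were incubated with altered yeast defective in DNA damage repair. Results are given as inhibition of growth versus vehicle.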

[17] = at 5.0 µM (retest, dose inferred, filed as 0.5)
[18] = at 50.0 µM (retest, dose inferred, filed as 5.0)

In the case of `CC(C)C(=O)CC(Sc1ccc(N)cc1)c1ccccc1` (stereo not drawn), the growth inhibition ([1]; at 1.2 µM) is reported as 2%, the growth inhibition ([1]; at 3.7 µM) is reported as 8% and the growth inhibition ([1]; at 11.0 µM) is reported as 23%. For the same molecule, the growth inhibition ([1]; at 33.0 µM) was 47%, the growth inhibition ([1]; at 100.0 µM) was 83% (active) and the growth inhibition ([2]; at 1.2 µM) was -4%. The growth inhibition ([2]; at 3.7 µM) was -4%, the growth inhibition ([2]; at 11.0 µM) was -1% and the growth inhibition ([2]; at 33.0 µM) was 10%. For the same molecule, the growth inhibition ([2]; at 100.0 µM) was 18%, the growth inhibition ([3]; at 1.2 µM) was -5% and the growth inhibition ([3]; at 3.7 µM) was -4%. It also gave a growth inhibition ([3]; at 11.0 µM) of 1%, a growth inhibition ([3]; at 33.0 µM) of 6% and a growth inhibition ([3]; at 100.0 µM) of 8%. It also gave a growth inhibition ([4]; at 1.2 µM) of -2%, a growth inhibition ([4]; at 3.7 µM) of -5% and a growth inhibition ([4]; at 11.0 µM) of 27%. It also gave a growth inhibition ([4]; at 33.0 µM) of 32%, a growth inhibition ([4]; at 100.0 µM) of 58% and a growth inhibition ([5]; at 1.2 µM) of -1%. It also gave a growth inhibition ([5]; at 3.7 µM) of 1%, a growth inhibition [5, 17] of -22% and a growth inhibition ([5]; at 11.0 µM) of -19%. The growth inhibition ([5]; at 33.0 µM) was 24%, the growth inhibition [5, 18] was 77% (active) and the growth inhibition ([5]; at 50.0 µM) was 55.6%. It also gave a growth inhibition ([5]; at 100.0 µM) of 42%, a growth inhibition ([6]; at 1.2 µM) of 1% and a growth inhibition ([6]; at 3.7 µM) of -2%. The growth inhibition [6, 17] was -2%, the growth inhibition ([6]; at 11.0 µM) was 10% and the growth inhibition ([6]; at 33.0 µM) was 27%. For the same molecule, the growth inhibition [6, 18] was 88% (active), the growth inhibition ([6]; at 50.0 µM) was 36.5% and the growth inhibition ([6]; at 100.0 µM) was 40%. For the same molecule, the growth inhibition ([7]; at 1.2 µM) was 1%, the growth inhibition ([7]; at 3.7 µM) was 2% and the growth inhibition ([7]; at 11.0 µM) was 6%. The growth inhibition ([7]; at 33.0 µM) was 25%, the growth inhibition ([7]; at 100.0 µM) was 46% and the growth inhibition [8, 17] was -26%. For the same molecule, the growth inhibition [8, 18] was 87% (active), the growth inhibition ([8]; at 50.0 µM) was 53% and the growth inhibition ([9]; at 1.2 µM) was -2%. The growth inhibition ([9]; at 3.7 µM) was -13%, the growth inhibition ([9]; at 11.0 µM) was -7% and the growth inhibition ([9]; at 33.0 µM) was 20%. For the same molecule, the growth inhibition ([9]; at 100.0 µM) was 35%, the growth inhibition [10, 17] was -3% and the growth inhibition [10, 18] was 57%. The growth inhibition ([10]; at 50.0 µM) was 27.8%, the growth inhibition ([11]; at 1.2 µM) was 87% (active) and the growth inhibition ([11]; at 3.7 µM) was 89% (active). For the same molecule, the growth inhibition [11, 17] was 89% (active), the growth inhibition ([11]; at 11.0 µM) was 90% (active) and the growth inhibition ([11]; at 33.0 µM) was 91% (active). The growth inhibition [11, 18] was 98% (active), the growth inhibition ([11]; at 50.0 µM) was 85.1% (active) and the growth inhibition ([11]; at 100.0 µM) was 92% (active). It also gave a growth inhibition ([12]; at 1.2 µM) of -2%, a growth inhibition ([12]; at 3.7 µM) of -2% and a growth inhibition ([12]; at 11.0 µM) of 10%. For the same molecule, the growth inhibition ([12]; at 33.0 µM) was 47%, the growth inhibition ([12]; at 100.0 µM) was 57% and the growth inhibition ([13]; at 1.2 µM) was 1%. It also gave a growth inhibition ([13]; at 3.7 µM) of -2%, a growth inhibition ([13]; at 11.0 µM) of 7% and a growth inhibition ([13]; at 33.0 µM) of 30%. The growth inhibition ([13]; at 100.0 µM) was 48%, the growth inhibition ([14]; at 1.2 µM) was 0% and the growth inhibition ([14]; at 3.7 µM) was 4%. For the same molecule, the growth inhibition ([14]; at 11.0 µM) was 22%, the growth inhibition ([14]; at 33.0 µM) was 62% and the growth inhibition ([14]; at 100.0 µM) was 79% (active). The growth inhibition [15, 17] was -19%, the growth inhibition [15, 18] was 85% (active) and the growth inhibition ([15]; at 50.0 µM) was 42.5%. For the same molecule, the growth inhibition ([16]; at 1.2 µM) was -8%, the growth inhibition ([16]; at 3.7 µM) was -2% and the growth inhibition ([16]; at 11.0 µM) was 12%. For the same molecule, the growth inhibition ([16]; at 33.0 µM) was 30% and the growth inhibition ([16]; at 100.0 µM) was 52%.
